# Data from PubChem BioAssay (Tox21).
# Inconclusive results are not listed. A call without a number means that no potency is given here. Activity calls are given as the source filed them. Unless noted, calls come from the whole dose curve; as a rule, active = well fitted curve in the direction sought with a large enough effect in the repeat runs; inconclusive = weak or mixed curves; inactive = no such curve, though single readings can be large; an effect the other way counts as inactive or inconclusive.
# Experiments:
# [1] = qHTS assay to identify aromatase inhibitors - cell viability counter screen (AID 743084);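 note: cells stimulated with testosterone during compound exposure; nearly all actives have a fitted effect of over 55% in size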
# [2] = target: Aryl hydrocarbon receptor (Homo sapiens) (UniProt P35869); test: qHTS assay to identify small molecule that activate the aryl hydrocarbon receptor (AhR) signaling pathway (AID 743085); note: nearly all actives have a fitted effect of over 15% in size; note: potency is the fitted concentration of half-maximal effect;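 for activation: HG2L7.5c1 human HepG2 liver cells with stably integrated DRE-driven firefly reporter; series mostly up to about 70 µM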
# Outline: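 Compounds were tested in HepG2 hepatocellular carcinoma cells harbouring a stably integrated luciferase gene under control of 20 DREs. Increased reporter signal after 24 h treatment at 37C was taken as AhR activation.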
# [3] = qHTS assay to identify small molecule that activate the aryl hydrocarbon receptor (AhR) signaling pathway - cell viability counter screen (AID 743086);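 note: HepG2 liver cells carrying the AhR DRE luciferase reporter; series mostly up to about 70 µM; nearly all actives have a fitted effect of over 45% in size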
# Outline: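 HepG2-AhR-luc (HG2L7.5c1) cells, 4000/well, treated 24 h at 37 C with compound; viability measured as CellTiter-Fluor fluorescence after 30 min in the same wells as the luciferase read.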
# [4] = target: Peroxisome proliferator-activated receptor gamma (Homo sapiens) (UniProt P37231); test: qHTS assay to identify small molecule agonists of the peroxisome proliferator-activated receptor gamma (PPARg) signaling pathway (AID 743094; active = well fitted activation curve with a large enough effect in the signal ratio in the repeat runs, not every such curve was filed as active; the % refers to the signal ratio)
# Outline: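 Stably transfected HEK293H cells (GeneBLAzer PPARg UAS-bla) were incubated with test substances for 17 h at 37C after a 5 h pre-incubation; beta-lactamase activity was then detected by FRET substrate fluorescence.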
# [5] = target: Peroxisome proliferator-activated receptor gamma (Homo sapiens) (UniProt P37231); test: qHTS assay to identify small molecule antagonists of the peroxisome proliferator-activated receptor gamma (PPARg) signaling pathway (AID 743191; calls by dose curve; note: nearly all actives have a fitted effect of over 30% in size; note: potency is the fitted concentration of half-maximal effect)
# Outline: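 GeneBLAzer PPARg UAS-bla HEK293H cells, 5 h post-plating, exposed to compounds 17 h at 37C. LiveBLAzer B/G FRET substrate added for 1 h at room temperature; beta-lactamase reporter read by fluorescence intensity.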
# [6] = qHTS assay to identify small molecule antagonists of the peroxisome proliferator-activated receptor gamma (PPARg) signaling pathway - cell viability counter screen (AID 743194); details: Potency: co-treated with 50 nM rosiglitazone; note: nearly all actives have a fitted effect of over 55% in size
# Outline: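 Cytotoxicity counter screen in PPARg-bla HEK293H cells, same wells as reporter assay. Compounds plus 50 nM rosiglitazone (final) for 17 h at 37 C, then viability read by CellTiter-Glo luminescence.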
# [7] = qHTS assay for small molecule agonists of the antioxidant response element (ARE) signaling pathway (AID 743202; active = well fitted activation curve with a large enough effect in the signal ratio in the repeat runs, not every such curve was filed as active; the % refers to the signal ratio)
# Outline: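 Agonist mode reporter screen: HepG2 cells with ARE-controlled beta-lactamase are incubated with test compounds for 16 h at 37 C, and beta-lactamase activity is measured as fluorescence of cleaved B/G FRET substrate.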
# [8] = qHTS assay for small molecule agonists of the antioxidant response element (ARE) signaling pathway - cell viability counter screen (AID 743203; calls by dose curve; note: nearly all actives have a fitted effect of over 55% in size)
# Outline: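 Cells (ARE-bla HepG2, 2,000/well) receive DMSO-dissolved compounds after a 5 hrs rest. Plates incubate 16 hrs at 37C/5% CO2. CellTiter-Glo luminescence is then recorded after 30 min at room temperature.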
# [9] = qHTS assay for small molecule activators of the heat shock response signaling pathway - cell viability counter screen (AID 743209); note: nearly all actives have a fitted effect of over 50% in size
# Outline: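 Quantitative HTS format, Tox21 10K library. HeLa cells carrying an HSE-driven beta-lactamase reporter were treated 5 h at 37 C, then assessed for viability by CellTiter-Glo luminescence.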
# [10] = qHTS assay for small molecule activators of the heat shock response signaling pathway (AID 743210; active = well fitted activation curve with a large enough effect in the signal ratio in the repeat runs, with a control signal flat, not every such curve was filed as active; the % refers to the signal ratio;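 note: HeLa cells with beta-lactamase reporter driven by heat shock elements; series mostly up to about 63 µM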)
# Outline: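 Quantitative high-throughput format using an engineered HeLa line in which heat shock response elements drive beta-lactamase; after 5 h with compound, cells received a B/G FRET substrate and fluorescence was read.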
# [11] = qHTS assay to identify small molecule agonists of the peroxisome proliferator-activated receptor delta (PPARd) signaling pathway - cell viability counter screen (AID 743211); note: nearly all actives have a fitted effect of over 55% in size
# Outline: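 Counter screen for cytotoxicity run in parallel with the PPARd reporter screen. Beta-lactamase reporter HEK293H cells exposed to compounds 17 h; ATP-based CellTiter-Glo luminescence quantified viability.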
# [12] = qHTS assay to identify small molecule agonists of the farnesoid-X-receptor (FXR) signaling pathway - cell viability counter screen (AID 743218); note: nearly all actives have a fitted effect of over 45% in size
# Outline: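 In GeneBLAzer FXR-UAS-bla HEK 293T cells, compounds act for 16 h at 37 C. Cell viability is then scored in the reporter wells by CellTiter-Glo, 30 min at RT, luminescence.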
# [13] = qHTS assay to identify small molecule antagonists of the farnesoid-X-receptor (FXR) signaling pathway - cell viability counter screen (AID 743221; active = well fitted cell-killing curve with a large enough effect in the repeat runs, not every such curve was filed as active; note: nearly all actives have a fitted effect of over 50% in size)
# Outline: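 Multiplexed counter screen: viability of FXR-bla HEK 293T cells under agonist stimulation by chenodeoxycholic acid (50 uM, final) and test compound for 16 h at 37 C, measured by CellTiter-Glo luminescence in the reporter wells.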
# [14] = target: Vitamin D3 receptor (Homo sapiens) (UniProt P11473); test: qHTS assay to identify small molecule agonists of the vitamin D receptor (VDR) signaling pathway (AID 743222; calls by dose curve)
# Outline: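 Agonist activity measured in VDR-bla reporter cells. Exposure 16 h, 37C, 5% CO2; detection by B/G FRET substrate, 2 h RT.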
# [15] = target: Vitamin D3 receptor (Homo sapiens) (UniProt P11473); test: qHTS assay to identify small molecule antagonists of the vitamin D receptor (VDR) signaling pathway (AID 743223; active = well fitted inhibition curve with a large enough effect in the signal ratio in the repeat runs, not every such curve was filed as active; the % refers to the signal ratio)
# Outline: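 Cells carrying a VDR-driven beta-lactamase reporter (VDR-bla) were co-treated with compound and 3 nM final 1alpha,25-dihydroxyvitamin D3 for 16 h at 37C; reporter activity was measured as FRET substrate fluorescence after 2 h at room temperature.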
# [16] = target: Peroxisome proliferator-activated receptor delta (Homo sapiens) (UniProt Q03181); test: qHTS assay to identify small molecule agonists of the peroxisome proliferator-activated receptor delta (PPARd) signaling pathway (AID 743212; calls by dose curve)
# Outline: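 Quantitative high-throughput agonist screen in a HEK293H beta-lactamase reporter line under UAS control. Compounds in DMSO, at 37 C. Fluorescence read after 2 h with FRET substrate at room temperature.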
# [17] = qHTS assay to identify small molecule antagonists of the peroxisome proliferator-activated receptor delta (PPARd) signaling pathway - cell viability counter screen (AID 743213); note: nearly all actives have a fitted effect of over 50% in size
# Outline: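 HEK293H cells with the PPARd UAS-bla reporter, co-treated 17 h at 37 C with compounds and L165041 (300 nM final), were lysed with CellTiter-Glo. Luminescence indicated viable cell content.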
# [18] = target: Peroxisome proliferator-activated receptor delta (Homo sapiens) (UniProt Q03181); test: qHTS assay to identify small molecule antagonists of the peroxisome proliferator-activated receptor delta (PPARd) signaling pathway (AID 743215; active = well fitted inhibition curve with a large enough effect in the signal ratio in the repeat runs, not every such curve was filed as active; the % refers to the signal ratio;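 note: cells stimulated with agonist L165041 at 300 nM final during compound exposure; series mostly up to about 62 µM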)
# Outline: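 Antagonist-mode beta-lactamase reporter screen: HEK293H cells with UAS-bla under PPARd control, stimulated by 300 nM L165041 (final) alongside test compound for 17 h at 37 C, then FRET fluorescence after 2 h substrate incubation.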
# [19] = target: Bile acid receptor (Homo sapiens) (UniProt Q96RI1); test: qHTS assay to identify small molecule antagonists of the farnesoid-X-receptor (FXR) signaling pathway (AID 743217; active = well fitted inhibition curve with a large enough effect in the signal ratio in the repeat runs, not every such curve was filed as active; the % refers to the signal ratio)
# Outline: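 Beta-lactamase reporter under UAS control in HEK 293T cells; compound exposure 16 h at 37 °C in the presence of chenodeoxycholic acid (50 uM final); signal from B/G FRET substrate after 2 h at room temperature.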
# [20] = target: Bile acid receptor (Homo sapiens) (UniProt Q96RI1); test: qHTS assay to identify small molecule agonists of the farnesoid-X-receptor (FXR) signaling pathway (AID 743220; active = well fitted activation curve with a large enough effect in the signal ratio in the repeat runs, not every such curve was filed as active; the % refers to the signal ratio)
# Outline: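 Beta-lactamase reporter under UAS control in GeneBLAzer FXR HEK 293T cells (5000/well) measured with LiveBLAzer FRET substrate after 2 h at room temperature. Compound exposure lasted 16 h at 37C.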
# Chain of Vitamin D3 receptor (Homo sapiens) (P11473 whole entry, looked up): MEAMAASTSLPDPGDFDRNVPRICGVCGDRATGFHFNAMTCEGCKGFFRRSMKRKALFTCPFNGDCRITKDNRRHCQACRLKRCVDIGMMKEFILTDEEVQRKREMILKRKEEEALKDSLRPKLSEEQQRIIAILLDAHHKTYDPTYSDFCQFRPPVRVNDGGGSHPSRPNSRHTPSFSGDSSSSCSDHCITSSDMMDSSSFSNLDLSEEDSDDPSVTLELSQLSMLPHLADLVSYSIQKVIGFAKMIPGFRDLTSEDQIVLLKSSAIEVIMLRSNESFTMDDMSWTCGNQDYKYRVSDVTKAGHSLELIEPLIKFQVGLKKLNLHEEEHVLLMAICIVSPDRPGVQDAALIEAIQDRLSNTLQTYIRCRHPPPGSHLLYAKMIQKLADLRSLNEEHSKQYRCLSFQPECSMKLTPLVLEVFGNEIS
# Chain of Bile acid receptor (Homo sapiens) (Q96RI1 whole entry, looked up): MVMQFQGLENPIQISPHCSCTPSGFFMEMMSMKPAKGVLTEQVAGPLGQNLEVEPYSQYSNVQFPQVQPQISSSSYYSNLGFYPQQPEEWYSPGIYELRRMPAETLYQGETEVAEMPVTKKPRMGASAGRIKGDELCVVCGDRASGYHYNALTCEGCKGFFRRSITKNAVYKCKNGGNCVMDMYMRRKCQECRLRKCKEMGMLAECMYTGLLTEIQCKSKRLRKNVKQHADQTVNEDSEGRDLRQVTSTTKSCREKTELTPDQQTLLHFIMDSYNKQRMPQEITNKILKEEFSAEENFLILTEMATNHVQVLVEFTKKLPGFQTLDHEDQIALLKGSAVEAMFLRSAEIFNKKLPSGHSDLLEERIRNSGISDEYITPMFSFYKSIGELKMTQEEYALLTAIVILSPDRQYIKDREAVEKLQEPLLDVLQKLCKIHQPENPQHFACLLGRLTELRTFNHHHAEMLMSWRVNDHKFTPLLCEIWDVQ
# Chain of Peroxisome proliferator-activated receptor delta (Homo sapiens) (Q03181 whole entry, looked up): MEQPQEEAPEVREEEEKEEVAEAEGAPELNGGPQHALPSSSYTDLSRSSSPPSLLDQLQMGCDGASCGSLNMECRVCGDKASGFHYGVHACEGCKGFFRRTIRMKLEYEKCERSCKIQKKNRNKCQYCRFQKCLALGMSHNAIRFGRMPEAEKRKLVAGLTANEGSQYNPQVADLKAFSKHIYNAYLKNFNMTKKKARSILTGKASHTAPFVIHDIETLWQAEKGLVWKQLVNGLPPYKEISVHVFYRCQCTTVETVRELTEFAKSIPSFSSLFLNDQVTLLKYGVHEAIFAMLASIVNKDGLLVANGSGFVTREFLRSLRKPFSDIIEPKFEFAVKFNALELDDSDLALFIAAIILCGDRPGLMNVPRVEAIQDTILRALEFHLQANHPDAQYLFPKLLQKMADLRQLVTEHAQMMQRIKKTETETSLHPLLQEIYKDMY
# Chain of Aryl hydrocarbon receptor (Homo sapiens) (P35869 whole entry, looked up): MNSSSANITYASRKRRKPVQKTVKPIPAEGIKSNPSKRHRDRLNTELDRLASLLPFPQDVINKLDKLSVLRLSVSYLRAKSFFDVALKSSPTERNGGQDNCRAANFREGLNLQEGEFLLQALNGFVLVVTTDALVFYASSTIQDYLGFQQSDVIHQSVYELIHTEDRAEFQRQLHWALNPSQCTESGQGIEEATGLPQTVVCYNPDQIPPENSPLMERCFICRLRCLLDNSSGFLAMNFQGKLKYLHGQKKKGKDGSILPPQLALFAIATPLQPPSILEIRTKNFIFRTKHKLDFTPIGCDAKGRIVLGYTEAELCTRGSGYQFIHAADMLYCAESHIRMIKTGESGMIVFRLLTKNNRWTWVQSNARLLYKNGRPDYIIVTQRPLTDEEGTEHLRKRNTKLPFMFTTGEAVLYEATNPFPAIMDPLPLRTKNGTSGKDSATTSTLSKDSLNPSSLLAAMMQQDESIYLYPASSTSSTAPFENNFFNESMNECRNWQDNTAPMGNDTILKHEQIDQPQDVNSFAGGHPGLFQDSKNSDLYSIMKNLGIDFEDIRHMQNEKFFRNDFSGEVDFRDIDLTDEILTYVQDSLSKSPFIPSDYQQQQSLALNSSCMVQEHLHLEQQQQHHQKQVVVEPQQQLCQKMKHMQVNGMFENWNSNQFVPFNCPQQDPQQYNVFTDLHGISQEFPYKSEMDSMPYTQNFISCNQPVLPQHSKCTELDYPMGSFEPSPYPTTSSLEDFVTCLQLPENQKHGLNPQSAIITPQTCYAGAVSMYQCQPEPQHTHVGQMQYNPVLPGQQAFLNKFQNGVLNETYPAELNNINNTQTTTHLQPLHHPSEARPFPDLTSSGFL
# Chain of Peroxisome proliferator-activated receptor gamma (Homo sapiens) (P37231 whole entry, looked up): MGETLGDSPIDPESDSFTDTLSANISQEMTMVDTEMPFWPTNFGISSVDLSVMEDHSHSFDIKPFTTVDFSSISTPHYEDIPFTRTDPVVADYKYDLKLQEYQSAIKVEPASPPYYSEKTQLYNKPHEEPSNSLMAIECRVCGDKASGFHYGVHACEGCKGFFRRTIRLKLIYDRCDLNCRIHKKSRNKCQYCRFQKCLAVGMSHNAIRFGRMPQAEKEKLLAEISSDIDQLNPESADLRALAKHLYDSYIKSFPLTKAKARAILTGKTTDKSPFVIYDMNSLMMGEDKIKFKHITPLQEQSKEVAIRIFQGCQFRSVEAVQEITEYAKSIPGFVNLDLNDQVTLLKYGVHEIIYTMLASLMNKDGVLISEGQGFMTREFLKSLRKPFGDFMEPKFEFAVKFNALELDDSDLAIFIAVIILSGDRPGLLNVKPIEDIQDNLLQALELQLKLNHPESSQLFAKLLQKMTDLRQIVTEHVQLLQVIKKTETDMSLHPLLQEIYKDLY
Compound,Potency [1],Potency [2],Potency [3],outcome [4],Potency [5],Potency [6],Potency [7],Potency [8],Potency [9],Potency [10],Potency [11],Potency [12],Potency [13],outcome [14],outcome [15],outcome [16],Potency [17],Potency [18],outcome [19],outcome [20]
CCNP(=S)(OC)O/C(C)=C/C(=O)OC(C)C (centres undefined),inactive,4.86 µM (active),inactive,inactive,inactive,inactive,inactive,inactive,inactive,inactive,inactive,inactive,inactive,inactive,inactive,,,,,
COP(=O)(O)OC,inactive,inactive,inactive,inactive,inactive,inactive,inactive,inactive,inactive,inactive,inactive,inactive,inactive,,,inactive,inactive,inactive,inactive,inactive
CCCC[N+](=O)[O-],inactive,inactive,inactive,inactive,inactive,inactive,inactive,inactive,inactive,inactive,inactive,inactive,inactive,inactive,inactive,,inactive,,inactive,inactive
NC(=O)OCCCc1ccccc1,inactive,inactive,inactive,inactive,inactive,inactive,inactive,inactive,inactive,inactive,inactive,inactive,inactive,,,,,,,
ClCCCCCCCl,inactive,inactive,inactive,inactive,inactive,inactive,inactive,inactive,inactive,inactive,inactive,inactive,inactive,inactive,inactive,,inactive,,,
Cn1c(CCCC(=O)O)nc2cc(N(CCCl)CCCl)ccc21,inactive,inactive,inactive,inactive,inactive,inactive,inactive,inactive,inactive,inactive,inactive,inactive,inactive,,,inactive,inactive,inactive,inactive,inactive
CCNc1nc(Cl)nc(NC(C)(C)C)n1,inactive,inactive,inactive,inactive,inactive,inactive,inactive,inactive,inactive,inactive,inactive,inactive,inactive,inactive,inactive,inactive,inactive,inactive,inactive,inactive
N=C(N)[Se],inactive,inactive,inactive,inactive,inactive,inactive,inactive,inactive,inactive,inactive,inactive,inactive,inactive,inactive,inactive,inactive,,inactive,,
CC(Cl)(Cl)Cl,inactive,inactive,inactive,inactive,inactive,inactive,inactive,inactive,inactive,inactive,inactive,inactive,inactive,inactive,inactive,inactive,,inactive,,
BrCc1ccc(Br)cc1,inactive,inactive,inactive,inactive,inactive,inactive,inactive,inactive,inactive,inactive,inactive,inactive,inactive,inactive,inactive,inactive,inactive,inactive,inactive,inactive
Cc1ccc2c(c1)C1CN(C)CCC1N2 (centres undefined),inactive,inactive,inactive,inactive,inactive,inactive,inactive,inactive,inactive,inactive,inactive,inactive,inactive,inactive,inactive,inactive,inactive,inactive,inactive,inactive
NCC1(CC(=O)O)CCCCC1,inactive,inactive,inactive,inactive,inactive,inactive,inactive,inactive,inactive,inactive,inactive,inactive,inactive,inactive,,inactive,inactive,,,
O=S1(=O)OCCO1,inactive,inactive,inactive,inactive,inactive,inactive,inactive,inactive,inactive,inactive,inactive,inactive,inactive,,inactive,inactive,inactive,inactive,,inactive
CCCCCCCCSC(=O)Oc1cc(Cl)nnc1-c1ccccc1,inactive,inactive,inactive,inactive,43.6 µM (active),inactive,inactive,inactive,inactive,inactive,inactive,inactive,inactive,inactive,inactive,inactive,inactive,inactive,,
C=CC1(C)OC(=O)N(c2cc(Cl)cc(Cl)c2)C1=O (centres undefined),inactive,inactive,inactive,inactive,inactive,inactive,inactive,inactive,inactive,inactive,inactive,inactive,inactive,,inactive,inactive,inactive,inactive,inactive,inactive
N#CN,inactive,inactive,inactive,inactive,inactive,inactive,inactive,inactive,inactive,inactive,inactive,inactive,inactive,,inactive,inactive,inactive,,,
